Inconclusive results are not listed. Active and inactive are the calls of the source. The calls were made as follows: active = hit-call score of the fitted dose curve at least 0.9, where 1 is the maximum; inconclusive = response in the unintended direction; inactive = score below 0.9.

The assay in a line: Tanguay_ZF_120hpf_BRAI_legacy: (Legacy) Oregon State University Tanguay Lab 120 Hour Post-fertilization zebrafish Assay for Brain Malformation (AID 2283641). The procedure: Tanguay_ZF_120hpf_legacy is a whole embryo, multiplexed endpoint assay using zebrafish larvae exposed for 120 hours post fertilization on a 96-well plate.Tanguay_ZF_120hpf_BRAI_legacy is one of one assay component(s) measured or calculated from the Tanguay_ZF_120hpf_legacy assay. It is designed to make measurements of zebrafish development as detected with brightfield microscopy of developing zebrafish embryos.Data from the assay component Tanguay_ZF_120hpf_BRAI_legacy was analyzed into 1 assay endpoints. This assay endpoint, Tanguay_ZF_120hpf_BRAI_legacy, was analyzed in the positive analysis fitting direction relative to DMSO as the negative control and baseline of activity. Using a type of morphology reporter, gain-of-signal activity can be used to understand changes in developmentals as they relate to the whole embryo. To generalize the intended target to other relatable targets, this assay endpoint is annotated to the zebrafish development intended target family, where the subfamily is brain morphogenesis.
Zebrafish husbandry: Tropical 5D wild-type adult zebrafish were housed in at an approximate density of 1000 per 100 gallon tank at the Sinnhuber Aquatic Research Laboratory, Oregon State University, Corvallis, OR. Each tank was kept at standard laboratory conditions of 28C on a 14-h light/10-h dark photoperiod in fish water consisting of reverse osmosis water supplemented with a commercially available salt (Instant Ocean). Spawning funnels were placed into the tanks the night prior, and embryos were collected and staged. […] Ten microliters of each row of dilution plate 2 was added to 2 exposure plates. The final DMSO concentration used was 0.64% (vol/vol). Thirty-two embryos were also exposed to 5uM trimethyltin chloride (positive control). Plates were sealed to prevent evaporation and foil covered to reduce light exposure and kept in a 28C incubator. Embryos were statically exposed until 120 hpf. At 24 hpf, embryos were assessed for photomotor response using a custom photomotor response analysis tool (PRAT) and for developmental toxicity endpoints (MO24: mortality at 24 hpf, DP: developmental progression, SM: spontaneous movement, and NC: notochord distortion). At 120 hpf, locomotor activity was measured using Viewpoint Zebralab and assessed for 18 endpoints. Zebrafish acquisition and analysis program (ZAAP), a custom program designed to inventory, acquire, and manage zebrafish data, was used to collect developmental endpoints as either present or absent (i.e., binary responses were recorded). If mortality occurred for an embryo (at either 24 or 120 hpf), the non-mortality endpoints were not measured.
With `CC1=NNC(=O)N(/N=C/c2cccnc2)C1`, the call was inactive.
Same read-out and setting: to `CCCCN(CC)c1c([N+](=O)[O-])cc(C(F)(F)F)cc1[N+](=O)[O-]` belongs “inactive”; to `CCOP(=S)(OCC)SCCSCC`, “inactive”.
As to `CNC(=O)Oc1cccc2c1OC(C)(C)O2`, the result was inactive.
Same read-out and setting: in the case of `Cc1cc(C2CC2)nc(Nc2ccccc2)n1` it was “inactive”; in that of `CCNc1nc(Cl)nc(NC(C)(C)C#N)n1`, “inactive”.
Take `CN1COCN(Cc2cnc(Cl)s2)C1=N[N+](=O)[O-]`: the outcome was inactive.
On the same count and under the same terms, in the case of `CC[C@H](C)[C@H]1O[C@]2(C=C[C@@H]1C)C[C@@H]1C[C@@H](C/C=C(\C)[C@@H](O[C@H]3C[C@H](OC)[C@@H](O[C@H]4C[C@H](OC)[C@@H](NC)[C@H](C)O4)[C@H](C)O3)[C@@H](C)/C=C/C=C3\CO[C@@H]4[C@H](O)C(C)=C[C@@H](C(=O)O1)[C@]34O)O2` it was “inactive”; in that of `CCCCSP(=O)(SCCCC)SCCCC`, “inactive”.
In the case of `Cc1nn(-c2cc(NS(C)(=O)=O)c(Cl)cc2Cl)c(=O)n1C(F)F`, the call was inactive.
Take `C=C(C)[C@H]1Cc2c(ccc3c2O[C@@H]2COc4cc(OC)c(OC)cc4[C@@H]2C3=O)O1`: the molecule was classed as inactive.
For `COP(=O)(NC(C)=O)SC` (stereo not given), the call was inactive.
Same read-out and setting: to `CCc1cccc(C)c1N(C(=O)CCl)C(C)COC` (stereo not given) belongs “inactive”.
`COc1ccc(C(=CC(=O)N2CCOCC2)c2ccc(Cl)cc2)cc1OC`: the AC50 is 40.9 µM (active).
As to `COc1cccc(C(=O)NN(C(=O)c2cc(C)cc(C)c2)C(C)(C)C)c1C`, the outcome was inactive.
With `CON=C(C(=O)OC)c1ccccc1CON=C(C)c1cccc(C(F)(F)F)c1`, the concentration at half-maximal activity (AC50) is 6.64 µM (active).
For `CCCSP(=O)(OCC)Oc1ccc(Br)cc1Cl` (stereo not given), the molecule was called inactive.
Same read-out and setting: to `Cc1ccn2nc(S(=O)(=O)Nc3c(F)cccc3F)nc2n1` belongs “inactive”.
For `CSc1nnc(C(C)(C)C)c(=O)n1N`, the outcome was inactive.
As for `CCc1cnc(C2=NC(C)(C(C)C)C(=O)N2)c(C(=O)O)c1` (stereo not given), the result was inactive.
With `FC(F)C(F)(F)OCC(Cn1cncn1)c1ccc(Cl)cc1Cl` (stereo not given), the half-maximal activity concentration (AC50) was 13.7 µM (active).
For the molecule `O=[N+]([O-])c1cc(C(F)(F)F)c(Cl)c([N+](=O)[O-])c1Nc1ncc(C(F)(F)F)cc1Cl`, the outcome was inactive.
Same read-out and setting: in the case of `CC(C)N(C(=O)SCC(Cl)=C(Cl)Cl)C(C)C` it was “inactive”; in that of `CNC(=O)ON=C(C)SC`, “inactive”; in that of `CCOP(=O)(SC(C)CC)N1CCSC1=O` (stereo not given), “inactive”.
Still for that read-out and setting: to `CC(COc1ccc(Oc2ccccc2)cc1)Oc1ccccn1` (stereo not given) belongs “inactive”.
`CC1(C(=O)Nc2ccc(O)c(Cl)c2Cl)CCCCC1`: the molecule was classed as inactive.
The same measure, in the same setting: to `CCC(CC)Nc1c([N+](=O)[O-])cc(C)c(C)c1[N+](=O)[O-]` belongs “inactive”; to `CSc1nc(NC(C)C)nc(NC(C)C)n1`, “inactive”; to `C#CCC1=C(C)C(OC(=O)C2C(C=C(C)C)C2(C)C)CC1=O` (stereo not given), “inactive”.
The same measure, in the same setting: to `CSC1=N[C@@](C)(c2ccccc2)C(=O)N1Nc1ccccc1` belongs “inactive”; to `CCOP(=S)(Oc1cnc(C(C)(C)C)nc1)OC(C)C` (stereo not given), “inactive”; to `CN(C)NC(=O)CCC(=O)O`, “inactive”.
The same measure, in the same setting: in the case of `CNC(=O)ON=C(SC)C(=O)N(C)C` it was “inactive”; in that of `CCCCOC(=O)c1ccccc1C(=O)O`, “inactive”; in that of `CN(C)C(=O)Nc1cccc(C(F)(F)F)c1`, “inactive”.
Consider `CC(=NC#N)N(C)Cc1ccc(Cl)nc1`, for which the result was inactive.
On the same count and under the same terms, to `COP(=O)(OC)OC(Br)C(Cl)(Cl)Br` (stereo not given) belongs “inactive”.
With `CNc1cnn(-c2cccc(C(F)(F)F)c2)c(=O)c1Cl`, the outcome was inactive.
For the molecule `CC(C1CC1)C(O)(Cn1cncn1)c1ccc(Cl)cc1` (stereo not given), the AC50 is 22.6 µM (active).

A word on the AC50: it is the midpoint of the concentration-response curve, whichever way the signal moves.

The record behind these values is PubChem BioAssay (EPA / NIEHS).
